Hit rate of the full screen: of about 1,200 compounds, about 140 (12%) were called active. This is one part of a sample in which actives are shown more often than they occur. The calls are words filed in the database; no cut-off is given here.

The assay can be described thus: CFTR-F508del correctors, dose response, FRT cells, YFP quenching, cherry-pick (AID 743402). Type of assay: functional, cell-based.
With `O=C1NC(=O)C(=Cc2c(Cl)cccc2Cl)C(=O)N1`, the AbsAC35 is 29.4 µM (active).

On to `O=C(Nc1ccccc1)N1CCCCN2[C@@H](CO)[C@H](c3ccc(C#Cc4ccccc4)cc3)[C@@H]2C1`, for which the AbsAC35 was 31.2 µM (active).

Source of the values: ChEMBL document CHEMBL1201862, “PubChem BioAssay data set” (2004).
